Measured values from PubChem BioAssay (EPA / NIEHS).
The source made the active and inactive calls. Rule for the calls: active = hit-call score of the fitted dose curve at least 0.9, where 1 is the maximum; inactive = score below 0.9.

Assays:
[1] = ATG_GRE_CIS: Attagene CIS-FACTORIAL HepG2 Assay for human Glucocorticoid Response Elements (GRE) (AID 2282947); conditions: HepG2 GRE cis-reporter, Attagene multiplex mRNA; actives raise or lower the signal
Procedure, shortened: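 Endogenous transcription factor activity is read through cis-element reporter constructs transiently transfected into HepG2 cells. After 24 h treatment, labelled RT-PCR products are resolved by capillary electrophoresis; DMSO sets baseline for bidirectional curve fitting.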

[2] = ATG_ISRE_CIS: Attagene CIS-FACTORIAL HepG2 Assay for human Interferon Regulatory Factor 1 (IRF1) binding to an Interferon-Stimulated Response Element (ISRE) (AID 2282948); conditions: HepG2 ISRE cis-reporter (Attagene), mRNA transcription readout; actives raise or lower the signal
Procedure, shortened: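 Cell-based cis-reporter assay; HepG2; 24 h exposure; reporter mRNA by RT-PCR plus capillary electrophoresis fluorescence; activity in either direction scored relative to DMSO.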

[3] = ATG_M_32_CIS: Attagene CIS-FACTORIAL HepG2 Assay for M32 Transcription Factor (Internal Marker) (AID 2282949); conditions: HepG2 Attagene cis-factorial M32 reporter, mRNA; actives raise or lower the signal;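 note: background control marker of the multiplexed CIS panel rather than a real target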
Procedure, shortened: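 Following 24 h chemical exposure of HepG2 cells transiently expressing cis-promoter reporter constructs, reporter transcript levels were determined by RT-PCR with fluorescent labelling and capillary electrophoresis, then fitted bidirectionally against DMSO.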

[4] = ATG_M_06_CIS: Attagene CIS-FACTORIAL HepG2 Assay for M06 Transcription Factor (Internal Marker) (AID 2282950); conditions: HepG2 Attagene CIS-FACTORIAL M06 internal marker reporter; actives raise or lower the signal
Procedure, shortened: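 Internal background marker within multiplexed cis-reporter HepG2 system. Cells transiently transfected, dosed 24 h; reporter mRNA measured by RT-PCR, HpaI digestion and capillary electrophoresis. Bidirectional fit relative to DMSO.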

[5] = target: Hypoxia-inducible factor 1-alpha (Homo sapiens) (UniProt Q16665); experiment: ATG_HIF1a_CIS: Attagene CIS-FACTORIAL HepG2 Assay for human Hypoxia Inducible Factor 1 (HIF1A) (AID 2282951); conditions: HepG2 Attagene cis-factorial HIF1a reporter transcription; actives raise or lower the signal
Hypoxia-inducible factor 1-alpha (Homo sapiens), sequence (Q16665 whole entry, looked up): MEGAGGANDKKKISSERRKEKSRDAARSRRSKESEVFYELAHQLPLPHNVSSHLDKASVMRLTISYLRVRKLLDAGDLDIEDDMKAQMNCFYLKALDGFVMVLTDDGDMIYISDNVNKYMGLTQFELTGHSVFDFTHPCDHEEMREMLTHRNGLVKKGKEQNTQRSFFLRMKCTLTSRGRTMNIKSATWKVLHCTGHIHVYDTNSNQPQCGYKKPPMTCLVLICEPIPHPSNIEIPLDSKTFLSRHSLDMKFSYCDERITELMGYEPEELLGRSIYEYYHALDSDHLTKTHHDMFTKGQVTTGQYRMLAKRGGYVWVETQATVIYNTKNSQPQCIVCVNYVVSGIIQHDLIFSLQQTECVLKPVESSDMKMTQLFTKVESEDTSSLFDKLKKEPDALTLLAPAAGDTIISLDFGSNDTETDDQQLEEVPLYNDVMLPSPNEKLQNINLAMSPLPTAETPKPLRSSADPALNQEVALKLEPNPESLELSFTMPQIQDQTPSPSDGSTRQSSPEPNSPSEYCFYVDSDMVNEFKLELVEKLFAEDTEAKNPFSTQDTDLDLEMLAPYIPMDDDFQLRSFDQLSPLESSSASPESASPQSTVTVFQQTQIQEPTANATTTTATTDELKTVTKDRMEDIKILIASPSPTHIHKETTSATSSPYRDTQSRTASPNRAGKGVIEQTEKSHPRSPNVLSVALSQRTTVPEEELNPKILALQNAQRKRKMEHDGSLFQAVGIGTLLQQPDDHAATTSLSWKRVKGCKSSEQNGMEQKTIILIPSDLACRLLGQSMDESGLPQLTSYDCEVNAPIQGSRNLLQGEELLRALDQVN
Procedure, shortened: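 Cis-element reporter constructs were transiently transfected into HepG2 cells, which were treated for 24 h; reporter RNA was reverse-transcribed, amplified, labelled and resolved by capillary electrophoresis.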

[6] = target: Hepatocyte nuclear factor 6 (Homo sapiens) (UniProt Q9UBC0); experiment: ATG_HNF6_CIS: Attagene CIS-FACTORIAL HepG2 Assay for human Hepatocyte Nuclear Factor 6 (HNF6) (AID 2282952); conditions: HepG2 Attagene cis-factorial HNF6 reporter transcription; actives raise or lower the signal
Hepatocyte nuclear factor 6 (Homo sapiens), sequence (Q9UBC0 whole entry, looked up): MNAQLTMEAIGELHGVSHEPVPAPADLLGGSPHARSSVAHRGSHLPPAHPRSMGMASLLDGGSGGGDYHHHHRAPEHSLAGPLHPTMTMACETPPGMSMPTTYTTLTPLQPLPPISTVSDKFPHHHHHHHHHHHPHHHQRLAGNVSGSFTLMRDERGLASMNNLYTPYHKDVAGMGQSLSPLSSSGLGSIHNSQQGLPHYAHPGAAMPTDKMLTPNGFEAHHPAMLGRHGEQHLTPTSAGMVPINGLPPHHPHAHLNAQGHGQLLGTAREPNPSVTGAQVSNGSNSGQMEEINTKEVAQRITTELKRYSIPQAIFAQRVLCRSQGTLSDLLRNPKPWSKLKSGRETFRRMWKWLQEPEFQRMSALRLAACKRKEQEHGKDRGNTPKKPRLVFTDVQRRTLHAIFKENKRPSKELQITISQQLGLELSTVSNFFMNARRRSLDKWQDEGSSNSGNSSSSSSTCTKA
Procedure, shortened: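 HepG2 cells transiently transfected with cis-element-driven multiple reporter transcription units, dosed 24 h; reporter mRNA quantified by RT-PCR, FAM primer extension, HpaI digestion and capillary electrophoresis; bidirectional fit versus DMSO baseline.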

[7] = target: Heat shock factor protein 1 (Homo sapiens) (UniProt Q00613); experiment: ATG_HSE_CIS: Attagene CIS-FACTORIAL HepG2 Assay for human Heat Shock Transcription Factor 1 (HSE) (AID 2282953); conditions: HepG2 HSE cis-reporter, Attagene RNA transcription; actives raise or lower the signal
Heat shock factor protein 1 (Homo sapiens), sequence (Q00613 whole entry, looked up): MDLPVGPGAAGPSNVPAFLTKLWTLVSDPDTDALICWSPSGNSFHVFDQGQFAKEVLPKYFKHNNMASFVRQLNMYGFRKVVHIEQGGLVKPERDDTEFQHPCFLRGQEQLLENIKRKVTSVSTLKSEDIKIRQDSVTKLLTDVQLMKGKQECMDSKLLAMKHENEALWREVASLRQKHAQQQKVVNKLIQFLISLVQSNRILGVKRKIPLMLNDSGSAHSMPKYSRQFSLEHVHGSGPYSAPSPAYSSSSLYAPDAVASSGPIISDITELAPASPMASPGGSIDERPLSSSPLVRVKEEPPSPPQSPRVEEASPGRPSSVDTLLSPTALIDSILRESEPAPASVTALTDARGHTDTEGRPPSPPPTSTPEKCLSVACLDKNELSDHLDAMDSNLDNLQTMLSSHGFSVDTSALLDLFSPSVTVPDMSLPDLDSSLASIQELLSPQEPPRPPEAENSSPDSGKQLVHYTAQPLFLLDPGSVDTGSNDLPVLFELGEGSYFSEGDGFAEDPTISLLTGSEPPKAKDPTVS
Procedure, shortened: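 HepG2 cells transfected with cis-promoter reporter units sensing endogenous transcription factor activity; reporter mRNA quantified 24 h post-dose by RT-PCR and capillary electrophoresis of 6-FAM-labelled products. Bidirectional fitting against DMSO.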

[8] = ATG_MRE_CIS: Attagene CIS-FACTORIAL HepG2 Assay for human Metal Responsive Element (MRE) (AID 2282954); conditions: HepG2 MRE cis-reporter transcription, Attagene multiplex; actives raise or lower the signal
Procedure, shortened: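 Fluorescent reporter fragments separated by capillary electrophoresis give mRNA induction for the MRE unit after 24 h treatment of transfected HepG2 cells. Endogenous transcription-factor activity is read; DMSO serves as negative control and baseline.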

[9] = ATG_PBREM_CIS: Attagene CIS-FACTORIAL HepG2 Assay for human Phenobarbital-responsive Enhancer Module (PBREM) (AID 2282955); conditions: HepG2 PBREM cis-reporter, Attagene multiplexed transcription; actives raise or lower the signal
Procedure, shortened: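 Multiplexed cis-reporter readout in human hepatoma HepG2 cells; PBREM-regulated transcript quantified after 24 h exposure by fluorescent RT-PCR fragment analysis. Signal changes up or down fitted relative to DMSO.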

[10] = target: Paired box protein Pax-6 (Homo sapiens) (UniProt P26367); experiment: ATG_Pax6_CIS: Attagene CIS-FACTORIAL HepG2 Assay for human Paired Box 6 (PAX6) (AID 2282956); conditions: HepG2 CIS-FACTORIAL PAX6 reporter transcription, RNA readout; actives raise or lower the signal
Paired box protein Pax-6 (Homo sapiens), sequence (P26367 whole entry, looked up): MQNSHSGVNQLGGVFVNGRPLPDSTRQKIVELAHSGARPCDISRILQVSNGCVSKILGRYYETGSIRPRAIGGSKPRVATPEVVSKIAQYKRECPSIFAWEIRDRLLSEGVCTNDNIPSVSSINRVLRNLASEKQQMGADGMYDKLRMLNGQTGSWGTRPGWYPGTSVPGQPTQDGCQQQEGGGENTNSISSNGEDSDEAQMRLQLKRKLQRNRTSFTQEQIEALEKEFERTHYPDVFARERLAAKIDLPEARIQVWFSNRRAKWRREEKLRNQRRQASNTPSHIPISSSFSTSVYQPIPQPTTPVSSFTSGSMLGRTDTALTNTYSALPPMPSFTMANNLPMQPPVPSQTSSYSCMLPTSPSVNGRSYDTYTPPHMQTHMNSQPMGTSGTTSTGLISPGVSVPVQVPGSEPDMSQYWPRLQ
Procedure, shortened: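 Multiplexed cis-reporter HepG2 system; 24 h treatment; reporter mRNA read by RT-PCR/CE fluorescence; bidirectional fit vs DMSO.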

[11] = ATG_PXRE_CIS: Attagene CIS-FACTORIAL HepG2 Assay for human Pregnane X Receptor Element (PXRE) (AID 2282957); conditions: HepG2 Attagene CIS-FACTORIAL PXRE reporter, mRNA; actives raise or lower the signal
Procedure, shortened: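 HepG2 cells transiently transfected with cis-regulated multiple reporter transcription units; endogenous factor activity measured as reporter mRNA 24 h after dosing. RT-PCR, fluorescent primer extension, HpaI digestion, capillary electrophoresis; bidirectional fit versus DMSO baseline.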

[12] = ATG_PPRE_CIS: Attagene CIS-FACTORIAL HepG2 Assay for human Peroxisome Proliferator-activated Response Element (PPRE) (AID 2282958); conditions: HepG2 PPRE cis-element reporter, Attagene transcription factor profiling; actives raise or lower the signal
Procedure, shortened: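 DMSO served as negative control and baseline for bidirectional curve fitting. Signal came from PPRE-regulated reporter mRNA in HepG2 cells, measured 24 h post-dosing by RT-PCR, 6-FAM primer extension and capillary electrophoresis.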

[13] = ATG_Sox_CIS: Attagene CIS-FACTORIAL HepG2 Assay for human SRY-box transcription factor (SOX) (AID 2282960); conditions: HepG2 Attagene cis-factorial SOX reporter, mRNA; actives raise or lower the signal
Procedure, shortened: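 Fluorescence-labelled cDNA fragments from reporter transcripts, sized by CE, give the signal. Cells: HepG2, transiently transfected with cis-regulated reporter units. Exposure 24 h; DMSO negative control; bidirectional curve fitting.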

[14] = target: Transcription factor Sp1 (Homo sapiens) (UniProt P08047); experiment: ATG_Sp1_CIS: Attagene CIS-FACTORIAL HepG2 Assay for human Specificity Protein 1 (Sp1) (AID 2282961); conditions: HepG2 Sp1 cis-reporter transcription, actives raise or lower the signal
Transcription factor Sp1 (Homo sapiens), sequence (P08047 whole entry, looked up): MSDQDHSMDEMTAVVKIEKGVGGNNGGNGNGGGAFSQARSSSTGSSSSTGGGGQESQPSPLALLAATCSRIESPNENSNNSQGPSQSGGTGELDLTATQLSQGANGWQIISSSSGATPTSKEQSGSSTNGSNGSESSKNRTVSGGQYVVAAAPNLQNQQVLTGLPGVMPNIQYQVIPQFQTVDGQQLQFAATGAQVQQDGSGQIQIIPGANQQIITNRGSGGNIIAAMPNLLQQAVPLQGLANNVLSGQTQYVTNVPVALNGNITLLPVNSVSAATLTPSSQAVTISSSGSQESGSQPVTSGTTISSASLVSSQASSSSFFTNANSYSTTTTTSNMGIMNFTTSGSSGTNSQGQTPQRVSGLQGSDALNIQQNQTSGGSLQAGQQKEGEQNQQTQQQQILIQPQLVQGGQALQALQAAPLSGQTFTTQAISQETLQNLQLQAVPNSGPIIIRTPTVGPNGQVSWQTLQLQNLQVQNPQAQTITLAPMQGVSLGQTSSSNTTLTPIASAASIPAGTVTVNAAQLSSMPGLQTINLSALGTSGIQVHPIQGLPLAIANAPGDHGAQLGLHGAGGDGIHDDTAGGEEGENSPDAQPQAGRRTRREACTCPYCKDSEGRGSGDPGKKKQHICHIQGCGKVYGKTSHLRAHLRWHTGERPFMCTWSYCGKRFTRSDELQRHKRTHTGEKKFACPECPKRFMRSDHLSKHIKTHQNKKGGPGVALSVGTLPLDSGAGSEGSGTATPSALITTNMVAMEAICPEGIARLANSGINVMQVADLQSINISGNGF
Procedure, shortened: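 Chemicals are dosed onto HepG2 cells transfected with multiple cis-promoter reporter constructs, and after 24 h reporter RNA is reverse-transcribed, PCR-amplified and resolved by capillary electrophoresis for fluorescence quantitation; activity is scored up or down against DMSO.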

[15] = ATG_SREBP_CIS: Attagene CIS-FACTORIAL HepG2 Assay for human Sterol Regulatory Element Binding (SREBP) (AID 2282962); conditions: HepG2 Attagene cis-factorial SREBP reporter, mRNA; actives raise or lower the signal
Procedure, shortened: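 mRNA induction of transfected cis-promoter reporters in HepG2 cells, 24 h post-dose. Detection: RT-PCR with 6-FAM-labelled products, HpaI digest, capillary electrophoresis. DMSO served as negative control and baseline.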

[16] = target: Signal transducer and activator of transcription 3 (Homo sapiens) (UniProt P40763); experiment: ATG_STAT3_CIS: Attagene CIS-FACTORIAL HepG2 Assay for human Signal Transducer and Activator of Transcription 3 (STAT3) (AID 2282963); conditions: HepG2, Attagene cis-factorial STAT3 reporter transcription; actives raise or lower the signal
Signal transducer and activator of transcription 3 (Homo sapiens), sequence (P40763 whole entry, looked up): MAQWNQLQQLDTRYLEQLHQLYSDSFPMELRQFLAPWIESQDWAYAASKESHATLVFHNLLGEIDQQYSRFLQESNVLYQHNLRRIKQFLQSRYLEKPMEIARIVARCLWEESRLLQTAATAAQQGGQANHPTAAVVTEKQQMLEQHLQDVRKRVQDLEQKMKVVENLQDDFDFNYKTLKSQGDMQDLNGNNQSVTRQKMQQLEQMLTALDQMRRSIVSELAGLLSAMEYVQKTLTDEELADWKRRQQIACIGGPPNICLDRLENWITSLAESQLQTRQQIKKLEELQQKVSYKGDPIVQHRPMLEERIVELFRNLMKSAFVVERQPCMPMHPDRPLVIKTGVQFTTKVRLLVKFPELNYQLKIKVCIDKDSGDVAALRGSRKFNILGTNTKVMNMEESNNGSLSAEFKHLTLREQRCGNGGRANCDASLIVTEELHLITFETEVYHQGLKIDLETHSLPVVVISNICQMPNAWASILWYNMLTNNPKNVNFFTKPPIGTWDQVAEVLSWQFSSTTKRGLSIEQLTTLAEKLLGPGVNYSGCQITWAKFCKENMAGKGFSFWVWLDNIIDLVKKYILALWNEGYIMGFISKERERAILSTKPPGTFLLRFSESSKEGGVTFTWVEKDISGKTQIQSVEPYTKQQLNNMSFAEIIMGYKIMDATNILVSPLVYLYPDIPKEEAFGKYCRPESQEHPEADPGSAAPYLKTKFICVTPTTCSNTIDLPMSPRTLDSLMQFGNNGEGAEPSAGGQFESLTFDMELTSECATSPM
Procedure, shortened: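 Values derive from bidirectional fits relative to DMSO of reporter mRNA levels, measured by RT-PCR with capillary electrophoresis, in HepG2 cells carrying transiently transfected cis-regulated reporter units and exposed 24 h.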

[17] = ATG_TA_CIS: Attagene CIS-FACTORIAL HepG2 Assay for human TA Basal Promoter (AID 2282964); conditions: HepG2 Attagene CIS-factorial TA basal promoter reporter; actives raise or lower the signal
Procedure, shortened: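 HepG2 cells transiently transfected with multiple reporter units under cis promoter elements, reporting endogenous transcription factor activity; this endpoint tracks the TA basal promoter as background control. Reporter mRNA after 24 h dosing measured by RT-PCR/capillary electrophoresis; bidirectional fits versus DMSO.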

[18] = ATG_TCF_b_cat_CIS: Attagene CIS-FACTORIAL HepG2 Assay for human T-Cell-Factor with beta-catenin (TCF/b-cat) (AID 2282965); conditions: HepG2 TCF/beta-catenin cis-reporter transcription, actives raise or lower the signal
Procedure, shortened: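 HepG2, transient MRTU transfection, cis-element-driven reporters (endogenous TFs). 24 h compound exposure. Readout: reporter mRNA by RT-PCR + 6-FAM primer extension, HpaI digest, capillary electrophoresis. Gain/loss fit vs DMSO baseline.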

[19] = ATG_TAL_CIS: Attagene CIS-FACTORIAL HepG2 Assay for human TAL Basal Promoter (AID 2282966); conditions: HepG2 Attagene cis-factorial TAL promoter reporter; actives raise or lower the signal;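 note: background control endpoint measuring basal TAL promoter reporter mRNA not a specific factor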
Procedure, shortened: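 HepG2 cells were transiently transfected with promoter-driven multiplexed reporter units and dosed for 24 h. Reporter mRNA was measured by RT-PCR with capillary electrophoresis fluorescence; bidirectional fits used DMSO as baseline, serving as a background control.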

[20] = ATG_RORE_CIS: Attagene CIS-FACTORIAL HepG2 Assay for human RAR-related Orphan Receptor Element (RORE) (AID 2282959); conditions: HepG2 Attagene cis-factorial RORE reporter, mRNA; actives raise or lower the signal
Procedure, shortened: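 Transfect HepG2 with MRTUs; treat 24 h; extract RNA; RT with oligo(dT); PCR with reporter-specific primers; 6-FAM primer extension; HpaI digest 2 h at 37 C; capillary electrophoresis. Fit vs DMSO, bidirectional.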

Measured: AC50

CNC(=O)Oc1cccc2c1OC(C)(C)C2
active: [11] 17.1 µM
not listed: [20]
inactive: all other assays above

CC(C)(O)c1cnn2c(-c3ccc(F)c(-c4c(F)cccc4C#N)c3)cnc2n1
active: [5] 26.8 µM | [7] 25.8 µM | [8] 1.73 µM | [9] 0.785 µM | [11] 0.137 µM | [17] 13.1 µM | [18] 8.97 µM
inactive: all other assays above

c1ccc2c(c1)oc1ccccc12
not listed: [12] | [17] | [20]
inactive: all other assays above
